Most compounds without a hit are left out; they make up all but 1.6% or so of the library.
KCNQ2 inh: rat KCNQ2 potassium channel inhibitors, primary screen, cell-based, CHO-K1, FluxOR thallium flux, B-score; Potassium voltage-gated channel subfamily KQT member 2 (Rattus norvegicus), O88943; B-score at 10 µM; 20 min; stronger effect = lower value; AID 2156, 2009; 310,000 tested, 1.1% active;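 active means fluorescence ratio B-score at most minus 3 library SDs, with starting brightness B-score within 2 library SDs, cut at about -5.5 in these data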
Target sequence (O88943 whole entry, looked up): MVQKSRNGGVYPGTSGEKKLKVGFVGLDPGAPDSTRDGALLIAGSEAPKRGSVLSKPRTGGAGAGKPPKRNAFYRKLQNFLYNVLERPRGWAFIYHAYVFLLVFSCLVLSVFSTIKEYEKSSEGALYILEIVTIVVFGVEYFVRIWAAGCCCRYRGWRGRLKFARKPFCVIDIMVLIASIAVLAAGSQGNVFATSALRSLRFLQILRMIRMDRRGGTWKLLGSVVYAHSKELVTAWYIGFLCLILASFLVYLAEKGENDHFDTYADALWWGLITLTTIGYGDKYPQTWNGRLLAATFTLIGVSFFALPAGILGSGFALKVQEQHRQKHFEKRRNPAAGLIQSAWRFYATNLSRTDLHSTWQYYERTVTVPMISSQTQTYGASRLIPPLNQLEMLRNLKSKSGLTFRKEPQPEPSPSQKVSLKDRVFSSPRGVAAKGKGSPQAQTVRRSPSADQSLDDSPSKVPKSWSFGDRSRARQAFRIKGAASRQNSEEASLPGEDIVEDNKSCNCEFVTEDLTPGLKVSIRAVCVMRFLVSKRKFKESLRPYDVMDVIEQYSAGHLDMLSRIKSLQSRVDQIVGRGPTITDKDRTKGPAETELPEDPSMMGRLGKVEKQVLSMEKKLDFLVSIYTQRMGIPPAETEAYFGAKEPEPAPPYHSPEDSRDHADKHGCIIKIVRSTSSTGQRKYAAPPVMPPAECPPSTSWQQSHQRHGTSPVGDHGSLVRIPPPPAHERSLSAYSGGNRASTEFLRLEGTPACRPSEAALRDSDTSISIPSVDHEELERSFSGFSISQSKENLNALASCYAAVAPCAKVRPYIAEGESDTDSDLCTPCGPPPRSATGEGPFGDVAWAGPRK
KCNQ2 pot: potentiators of rat KCNQ2 potassium channel; Potassium voltage-gated channel subfamily KQT member 2 (Rattus norvegicus), O88943; CHO-K1 KCNQ2, FluxOR thallium flux fluorescence; stronger effect = higher value; B-score at 10 µM; 310,000 tested, 0.54% active;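 active means fluorescence ratio B-score at least 3 SD of library B-scores, with initial fluorescence B-score within 3 of them, cut at about 5.3 in these data; same plate scores as AID 2156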;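 further: B-score of peak minus minimum over baseline fluorescence ratio after K+ and Tl+ stimulus; positive B-score means potentiation of KCNQ2 with more thallium influx and brighter signal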
* = called active by the depositor.

For COc1ccc(C2=NOC(Cn3nc(C(=O)NCc4ccccc4OC)cc3-c3ccccc3)C2)cc1 (configuration not stated) the results were KCNQ2 inh inactive.
Screening CN(C)c1cccc(C(=O)NC2CCCc3ccccc32)c1 (configuration not stated) returned KCNQ2 inh -6.49* and KCNQ2 pot -6.49.
Screening CCn1cc(Br)c(C(=O)NC(=S)Nc2ccc(C(=O)OC)cc2)n1 returned KCNQ2 inh inactive and KCNQ2 pot 0.86.
For Cc1ccc(C(=O)OC2OC(=O)C(Cl)=C2N2CCOCC2)cc1 (configuration not stated) the results were KCNQ2 inh inactive and KCNQ2 pot 1.76.
For COc1cccc(-c2cc3nc4c(c(NCC(C)(C)CN(C)C)n3n2)CCCC4)c1 the results were KCNQ2 inh -7.7* and KCNQ2 pot -7.7.
COc1ccc2ccccc2c1CN(C)Cc1ccccc1 was read as KCNQ2 inh inactive and KCNQ2 pot 1.68.
Cc1ccccc1NC(=O)CSc1nnc(-c2ccoc2C)n1CCc1ccccc1 was read as KCNQ2 inh -5.55* and KCNQ2 pot -5.55.
`O=C(NCCOc1ccc(Cl)cc1)c1ccc2ccccc2n1` gave KCNQ2 inh -6.3* and KCNQ2 pot -6.3.
`Nc1c(Cl)cc(-c2csc(N3CCCC3c3nc4cc(Cl)c(Cl)cc4n3CCCO)n2)cc1Cl` (configuration not stated) gave KCNQ2 inh inactive.
For COc1ccc(/C=C2\CCC/C(=C\C=N\N(C)C)C2=O)cc1 the results were KCNQ2 inh inactive.
`Cn1ncc(C#N)c1/N=C/N1CCCC1` gave KCNQ2 inh inactive and KCNQ2 pot 0.14.
COc1cccc(C(=O)NCC(=O)OCc2ccc(F)cc2Cl)c1 was read as KCNQ2 inh inactive.
CCCCN(c1ccccc1)S(=O)(=O)c1cccc2cccnc12 was read as KCNQ2 inh inactive.
`COc1ccc(NC(=O)C(Sc2nnc(-c3ccncc3)n2-c2ccccc2C)c2ccccc2)cc1Cl` (configuration not stated) gave KCNQ2 inh -5.55* and KCNQ2 pot -5.55.
`CC(C)(C)c1ccccc1OCCOCCNCc1ccccc1` gave KCNQ2 inh inactive.
Screening Cc1ccc(S(=O)(=O)N2CCC(=O)N(C(COCc3ccc(C(F)(F)F)cc3)Cc3ccccc3)CC2)cc1 (configuration not stated) returned KCNQ2 inh -6.07* and KCNQ2 pot -6.07.
CCOc1ccc(OCC(O)CNC2CCN(Cc3ccccc3)CC2)cc1 (configuration not stated) was read as KCNQ2 inh inactive and KCNQ2 pot 0.8.
`COc1cccc(NC(=O)n2nc(N)cc2-c2ccc(Cl)cc2)c1` gave KCNQ2 inh -5.71* and KCNQ2 pot -5.71.
O=C(NCCc1ccc(Cl)cc1)C1COc2ccccc2O1 (configuration not stated) was read as KCNQ2 inh -6.03* and KCNQ2 pot -6.03.
For COc1cc(C(=O)NC(=S)N(CCc2ccccc2)CCc2ccccc2)cc(OC)c1OC the results were KCNQ2 inh inactive and KCNQ2 pot 18.1*.
`O=C(O)c1cccc(NS(=O)(=O)c2cc(S(=O)(=O)c3ccc(Cl)cc3)ccc2Cl)c1` gave KCNQ2 inh inactive and KCNQ2 pot 0.12.
`CCOc1ccc(S(=O)(=O)N2CCCCC2)cc1NC(=O)CC1OC(=O)c2ccccc21` (configuration not stated) gave KCNQ2 inh inactive and KCNQ2 pot 0.25.
`COc1ccc(/C=C2\C(=O)c3ccccc3OC2c2ccccc2)cc1` (configuration not stated) gave KCNQ2 inh inactive.
For COc1cccc(CC(=O)OCC(=O)NC(=O)c2ccc(OC(F)F)cc2)c1 the results were KCNQ2 inh inactive and KCNQ2 pot 0.25.
Screening CCOc1ccccc1NC(=S)N1CCN(c2cccc(OC)c2)CC1 returned KCNQ2 inh inactive.
O=C1CCCN1CCCNS(=O)(=O)c1ccc(F)c(F)c1 was read as KCNQ2 inh inactive and KCNQ2 pot 0.07.
`O=C(NCc1ccccc1)C(c1ccccc1)N(Cc1cccs1)C(=O)c1cnccn1` (configuration not stated) gave KCNQ2 inh inactive.
CC(=O)Nc1ccc(NC(=O)CC23CC4CC(CC(C4)C2)C3)cc1 was read as KCNQ2 inh inactive and KCNQ2 pot 2.21.
O=C(NC(NCc1ccccc1)C(Cl)(Cl)Cl)c1cccnc1 (configuration not stated) was read as KCNQ2 inh inactive.
CN(C)c1ccc(C(c2ccc(N(C)C)cc2)c2ccc([N+](=O)[O-])cc2)cc1 was read as KCNQ2 inh -6.58* and KCNQ2 pot -6.58.
Screening O=C(O)CC(C(=O)O)c1ccc(OCCCCOc2ccc(C(CC(=O)O)C(=O)O)cc2)cc1 (configuration not stated) returned KCNQ2 inh inactive and KCNQ2 pot 1.07.
O=C(Cc1csc(-c2ccccc2)n1)NCc1ccc(F)cc1 was read as KCNQ2 inh inactive.
Screening COc1ccccc1N1CCN(Cc2nc(N)nc(Nc3ccc(C)c(Cl)c3)n2)CC1 returned KCNQ2 inh inactive and KCNQ2 pot 8.89*.

From PubChem BioAssay
